Source: PubChem (several laboratories)
GIRK2 activator = Activates human GIRK2-containing potassium channels | P48051 | HEK293 GIRK2/NPY4 cells, thallium flux fluorescence | activation (% efficacy), % for hits at 37.5 µM | 34,000 tested, under 10 active | AID 1259324;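 active means primary screen hit, no activity in plain HEK293 cells, and in GIRK2-only cells above 5% efficacy rising with concentration; inactive means the rest, including fluorescent compounds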;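 further: efficacy is normalized control-subtracted fluorescence 15 s after thallium addition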
GluA2 TARP mod = GluA2-stargazin AMPA receptor complex modulation; calls only at 30 µM; AID 1259245; 3.5% of 40,000 active; HEK293 GluA2+stargazin, membrane potential dye (FDSS), glutamate EC50; hits were called plate by plate, in both directions;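 active means any of four per-well response measures lying three or more SD from its plate-wide compound average, in either direction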
Large screens that a line does not name were inactive; ! = repeats disagree. This excerpt belongs to a sample that is enriched for hits.

CCOc1cccc2sc(NC(=O)c3cc(C)nn3CC)nc12	GluA2 TARP mod active (no result: GIRK2 activator)
CCC(C)NC(=O)c1c(N)n(-c2ccc(S(N)(=O)=O)cc2)c2nc3ccccc3nc12 (stereo not given)	none
O=C(CCc1csc(NC(=O)c2ccco2)n1)NCC1CCCCC1	none
Cc1[nH]c(=O)[nH]c(=O)c1CC(=O)NC1CCCCC1	none
O=S(=O)(NCC#CCN1CCCCC1)c1ccc2ccccc2c1	GluA2 TARP mod active (no result: GIRK2 activator)
CC(=O)Nc1ccc(S(=O)(=O)n2nc(C)c(C)c2C)cc1	GluA2 TARP mod active (no result: GIRK2 activator)
CSc1ncccc1C(=O)N1CCC(CNC(=O)C(=O)Nc2cccnc2)CC1	none
COc1ccc(S(=O)(=O)NCC2CCN(C3CCCC3)CC2)cc1	none
CCCc1c(C(=O)NC2CCCCC2)nnn1-c1ccccc1	GluA2 TARP mod active
CCC(C(=O)Oc1c(S(=O)(=O)c2ccc(C)cc2)c(C)nn1C(C)(C)C)c1ccccc1 (stereo not given)	none (no result: GIRK2 activator)
O=C(C1COCC(=O)N1Cc1ccccc1)N1CCn2c1nc1ccccc12 (stereo not given)	none
Cc1ccccc1Cn1c(C2CC(=O)N(C(C)(C)C)C2)nc2ccccc21 (stereo not given)	GluA2 TARP mod active (no result: GIRK2 activator)
COc1ccc(-c2nnc3ccc(OCCNC(=O)c4ccccc4Cl)nn23)cc1	none
Cc1cccc(NC(=O)c2ccc(S(=O)(=O)N3CCCc4ccccc43)cc2)c1C	none (no result: GIRK2 activator)
CC(C)S(=O)(=O)c1ccc(C(=O)Nc2nc(-c3ccc(Cl)s3)cs2)cc1	none (no result: GIRK2 activator)
Cn1c(CSc2nc(N)cc(N)n2)nnc1SCC(=O)NC1CCCCC1	none (no result: GIRK2 activator)
O=C(CCCS(=O)(=O)c1ccccc1)Nc1ccc([N+](=O)[O-])cc1	none
COc1ccc(S(=O)(=O)N2CCC3(CC2)C(=O)N(C)C(=O)N3C)cc1OC	none
O=C(CSc1nc(-c2ccccc2)nc2c1CCCC2)N1CCOCC1	GluA2 TARP mod active (no result: GIRK2 activator)
CCc1ccc(S(=O)(=O)NCCCn2nc(-c3ccccc3)ccc2=O)s1	none
Cc1ccc(CNC(=O)Cn2cnc(C(C)C)cc2=O)cc1	GluA2 TARP mod active
COc1ccccc1NC(=O)c1ccc(S(=O)(=O)N(C)C2CCCCC2)cc1	none (no result: GIRK2 activator)
O=C(c1ccc(=O)n(Cc2ccc(F)cc2)n1)N1CCCCC1	none
COc1ccc2nc(NC(=O)NC34CC5CC(CC(C5)C3)C4)sc2c1	none
COc1ccc(OC)c(NC(=O)c2nn(-c3ccc(F)cc3)cc2OCc2ccccc2)c1	none
CC(C)C(=O)Nc1ccc(SCC(=O)NCc2ccc3c(c2)OCO3)nn1	none
O=c1nc(SCc2cccc(Cl)c2)c2c(n1CC1CCCO1)CCCC2 (stereo not given)	GluA2 TARP mod active
O=C(c1ccco1)N1CCN(c2nnnc3c2cnn3-c2ccccc2)CC1	none
O=C(NC1CCCCCC1)c1n[nH]c2ccccc12	none (no result: GIRK2 activator)
COCCn1c(C(CNc2cccc(C)c2)CC(=O)O)nc2ccccc21 (stereo not given)	none
